# Test results from PubChem BioAssay.
# Values without a mark were called inactive. The source made the active and inactive calls.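 Rule for the calls, unless noted: active = mean inhibition over 43.08%, the solvent-only control mean plus 3 SD; inactive = the rest.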
# What was measured:
# [1] = biological target: Nuclear receptor coactivator 3 (Homo sapiens) (UniProt Q9Y6Q9); experiment: SRC3 coactivator transcriptional activity inhibitors, confirmation, cell-based, luminescence, quadruplicate (AID 588792); details: HEK293 GAL4-SRC3 luciferase reporter, at 3.6 µM, active compounds read high;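 note: 0% = DMSO treated cells and 100% = gossypol at 36 µM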
# [2] = tested on: transactivating tegument protein VP16 (Human herpesvirus 1), Gal4-VP16 luciferase reporter; experiment: VP16 transactivation inhibitors, counter-screen for SRC3 inhibitor project, cell-based, luminescence, high throughput (AID 588794; in the data active = inhibition above about 30%); details: mammalian cells, VP16-driven luciferase reporter luminescence; at 3.6 µM; active compounds read high
# Nuclear receptor coactivator 3 (Homo sapiens), sequence (Q9Y6Q9 whole entry, looked up, the tested form may be a part): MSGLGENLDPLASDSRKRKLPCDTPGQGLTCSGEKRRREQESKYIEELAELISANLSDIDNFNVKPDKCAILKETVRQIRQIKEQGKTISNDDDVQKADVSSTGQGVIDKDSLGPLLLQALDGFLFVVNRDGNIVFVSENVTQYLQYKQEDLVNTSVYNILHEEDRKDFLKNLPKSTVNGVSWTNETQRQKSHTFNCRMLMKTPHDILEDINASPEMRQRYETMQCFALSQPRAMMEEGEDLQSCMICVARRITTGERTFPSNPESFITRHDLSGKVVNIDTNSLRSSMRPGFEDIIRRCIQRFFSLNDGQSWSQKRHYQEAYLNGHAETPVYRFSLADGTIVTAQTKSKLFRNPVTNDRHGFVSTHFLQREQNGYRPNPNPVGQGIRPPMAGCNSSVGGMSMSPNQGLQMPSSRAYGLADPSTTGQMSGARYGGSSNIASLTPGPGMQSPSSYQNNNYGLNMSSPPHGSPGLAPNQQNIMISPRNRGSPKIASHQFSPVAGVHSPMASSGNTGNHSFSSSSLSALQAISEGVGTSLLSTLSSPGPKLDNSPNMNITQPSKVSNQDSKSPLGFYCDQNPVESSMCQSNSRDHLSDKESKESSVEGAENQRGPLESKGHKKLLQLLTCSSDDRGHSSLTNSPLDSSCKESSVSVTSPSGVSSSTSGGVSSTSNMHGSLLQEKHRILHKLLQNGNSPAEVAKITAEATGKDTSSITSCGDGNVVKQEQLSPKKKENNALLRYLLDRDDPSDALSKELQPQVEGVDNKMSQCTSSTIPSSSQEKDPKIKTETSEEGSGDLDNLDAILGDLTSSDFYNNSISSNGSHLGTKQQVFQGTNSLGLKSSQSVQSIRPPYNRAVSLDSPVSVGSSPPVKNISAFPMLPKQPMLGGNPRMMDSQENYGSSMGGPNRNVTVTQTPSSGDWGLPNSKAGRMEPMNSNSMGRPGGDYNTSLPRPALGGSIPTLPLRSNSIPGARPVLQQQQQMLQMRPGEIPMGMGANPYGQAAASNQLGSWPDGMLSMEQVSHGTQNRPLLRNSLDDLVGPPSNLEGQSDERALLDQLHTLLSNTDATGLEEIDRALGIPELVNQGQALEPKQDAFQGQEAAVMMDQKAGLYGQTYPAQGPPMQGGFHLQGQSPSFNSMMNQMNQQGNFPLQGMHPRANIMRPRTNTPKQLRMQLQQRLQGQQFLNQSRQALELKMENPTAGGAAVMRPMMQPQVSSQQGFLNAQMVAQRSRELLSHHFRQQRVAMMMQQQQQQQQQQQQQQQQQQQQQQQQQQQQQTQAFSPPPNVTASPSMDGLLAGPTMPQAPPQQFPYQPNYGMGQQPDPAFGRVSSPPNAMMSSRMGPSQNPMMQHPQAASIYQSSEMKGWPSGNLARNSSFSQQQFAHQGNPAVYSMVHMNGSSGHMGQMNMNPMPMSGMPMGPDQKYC
Structure (SMILES),inhibition [1],inhibition [2]
COc1ccc(C(=O)Cn2nc(CNc3ccc(Br)cc3)[n+]3c2CCCCC3)cc1,-7.02%,3.2%
CC(=O)c1c(O)cc2c3c1OC(C)(C)C1CCC(C)(CC31)O2 (configuration not stated),46.2% (active),30.9% (active)
COc1ccc(C(C(=O)NC2CCCCC2)N(C(=O)CCl)c2ccc(OC)cc2)cc1 (configuration not stated),64.4% (active),27.2%
Cc1sc2ncnc(Sc3nnnn3-c3ccccc3)c2c1C,0.37%,-6.56%
C=CCc1cc(C(=O)N2CCCCC2)ccc1O,14.5%,19.9%
Cc1ccc(S(=O)(=O)N(C)c2ccc(OCC(=O)OCc3c(C)noc3C)cc2)cc1,-4.68%,-6.86%
COc1c(Cl)cc(Cl)cc1/C=C/C(=O)c1ccc(NC(=O)c2cccs2)cc1,48.7% (active),26.6%
O=C1N=C(N2CCN(c3ccccc3)CC2)S/C1=C\c1cn[nH]c1-c1ccccc1,8.51%,2.8%
Cc1cccc(NC(=S)N(CCCN2CCOCC2)Cc2cn(C)c3ccccc23)c1,-2.78%,-2.77%
COC(=O)c1cc(S(=O)(=O)NCCc2ccc(Cl)cc2)c[nH]1,29.2%,18.4%
Cc1nc(Nc2ccc3c(c2)OCCO3)c2nnn(Cc3ccccc3Cl)c2n1,22.1%,-3.54%
CC1CCCC=CC2CC(OC(=O)CN(C)C)CC2C(O)C=CC(=O)O1 (configuration not stated),65.1% (active),71.2% (active)
Cc1sc(-c2ccccn2)nc1OC(=O)c1ccc(F)cc1F,13.9%,16.1%
CC[C@H](C)Cc1cn([C@@H](CCCCNC(=O)OC(C)(C)C)C(=O)NCCCCCCCCCCC(=O)N2CCN(C(=O)OC(C)(C)C)CC2)nn1,17.9%,22.5%
COc1ccc(C(CNC(=O)C(C)(C)Oc2ccc(Cl)cc2)N2CCCCC2)cc1 (configuration not stated),11.2%,2.63%
Cc1cccc(C)c1OCC(=O)N(Cc1cccs1)C1CCS(=O)(=O)C1 (configuration not stated),8.07%,1.1%
O=C(N/N=C/c1c(O)ccc2ccccc12)c1ccc(CO)nc1,26.3%,41.3% (active)
COc1ccc2c(c1)CCc1cnc(N)nc1-2,20%,10.4%

Structure (SMILES),inhibition [1],inhibition [2]
O=C(NC1CCCC1)c1cc(COc2ccc3ncccc3c2)on1,19.7%,43.3% (active)
COc1ccc(N/N=C2/CCCCC2=O)cc1,-38.4%,21%
Cn1nc(CC(=O)Nc2ccc(N3CCN(C(=O)OC(C)(C)C)CC3)cc2)c2ccccc2c1=O,17.6%,42.2% (active)
Clc1ccc(-c2c[n+](Cc3ccc(Cl)cc3Cl)c3n2CCCCC3)cc1,6.98%,10.8%
COc1cccc(CNCCO)c1OCc1ccccc1,-2.38%,8.14%
O=C(Cc1ccccc1)Nc1cc(Cl)ccc1Sc1ccccc1,2.36%,5.41%
COc1ccc(C(=O)Nc2nc(-c3ccccn3)cs2)cc1S(=O)(=O)N1CCOCC1,18.3%,-11.1%
CN(C)c1ccc(C=c2c3cc([N+](=O)[O-])ccc3n3c2cc(-c2ccccc2)[n+]3C)cc1,38.4%,56.7% (active)
Cc1nc(SCC(=O)NCc2ccc3c(c2)OCO3)c(C#N)c2c1CCCC2,-21.9%,-7.85%
COc1ccc(CN2C(=O)c3cccnc3C2=O)cc1S(=O)(=O)NCc1ccccc1,8.01%,-6.65%
COc1ccc2c(c1)N(C)/C(=C/c1cccc[n+]1C)S2,-6.44%,37.5% (active)
O=C(Cc1ccccc1)N/N=C/c1cc(Br)cc(Cl)c1O,19.8%,16.4%
Cc1[nH]n(-c2ccccc2)c(=O)c1/C=N/Nc1nncc(-c2ccccc2)n1,74.3% (active),67.5% (active)
CCOC(=O)N1CCC2(CC1)C(C#N)=C(N)Oc1n[nH]c(CSc3ccc(C)cc3)c12,2.57%,-6.53%
Cc1cc(C)c2nc(C(F)(F)F)c(C#N)c(N)c2c1,45.1% (active),31.6% (active)
CC12CN3CC(C)(CN(C1)C3c1ccccc1F)C2 (configuration not stated),2.53%,4.18%
COc1ccccc1N(CC(=O)N/N=C/c1c(O)ccc2ccccc12)S(C)(=O)=O,34.2%,41.2% (active)
CCN(CC(=O)Nc1ccc(OC)cc1)C(=O)CSCC(=O)Nc1cc(C)on1,5.34%,5.42%
